Potency data for 8 compounds are collected here from PubChem BioAssay (Tox21).

Test [1] in a line: Human pregnane X receptor (PXR) small molecule agonists, qHTS cell viability counter screen (AID 1346977). Further: nearly all actives have a fitted effect of over 50% in size. The essentials: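 Cytotoxicity counter screen run in the same wells as the PXR luciferase assay, using PXR-Luc HepG2 cells in charcoal-stripped serum medium. Viability: CellTiter-Fluor fluorescence after 24hr compound treatment.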
In general terms: In qHTS, concentration-response curves come from the screen itself.

The nature of test [2]: Caspase-3/7 induction in HepG2 cells by small molecules, qHTS assay (AID 1346978). Further: nearly all actives have a fitted effect of over 15% in size. Put shortly: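 Wild-type HepG2 cells (2,000/well) were settled 5 h at 37 C, 5% CO2, then exposed to compounds in DMSO for 17 h. Caspase-3/7 activity was read by luminescence 30 min after adding Caspase-Glo 3/7 reagent at room temperature.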
Test [3] in a line: Caspase-3/7 induction in CHO-K1 cells by small molecules, qHTS cell viability counter screen (AID 1346979). Further: nearly all actives have a fitted effect of over 35% in size. The essentials:
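Cytotoxicity counter screen run in parallel with the caspase-3/7 assay: CHO-K1 cells, 16hr compound treatment at 37C, then CellTiter-Fluor for 1hr before fluorescence reading.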

Test [4] in a line: Caspase-3/7 induction in CHO-K1 cells by small molecules, qHTS assay (AID 1346980). Further: nearly all actives have a fitted effect of over 15% in size. The essentials: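 Wild-type cells were seeded at 1,500 per well and settled 5 hr at 37 C, 5% CO2, then exposed to DMSO-dissolved compounds for 17 hr. Caspase-Glo 3/7 reagent was added, and luminescence was read after 30min at room temperature.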
Test [5] is described as follows: Caspase-3/7 induction in HepG2 cells by small molecules, qHTS cell viability counter screen (AID 1346981). Further: series mostly up to about 92 µM; nearly all actives have a fitted effect of over 30% in size. Put shortly: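 Fluorescence read-out of live-cell protease activity (CellTiter-Fluor) after 1 hr with reagent. This was measured in the same wells as the caspase-3/7 luminescence, on HepG2 cells exposed to DMSO-dissolved compounds for 16 hr at 37 C.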
The target of test [6] is Nuclear receptor subfamily 1 group I member 2 (Homo sapiens) (UniProt O75469). Description: Human pregnane X receptor (PXR) small molecule agonists, qHTS assay (AID 1346982). Further: nearly all actives have a fitted effect of over 35% in size. Further: potency means the concentration at half of the fitted maximal effect. The essentials:
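HepG2 PXR-Luc reporter line, 5% charcoal-stripped FBS; 5 hr pre-incubation, compound (DMSO) 24 hr at 37 C/5% CO2; ONE-Glo 30 min RT; luminescence read-out.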

Test [7] deals with Acetylcholinesterase (Homo sapiens) (UniProt P22303). Nature of the test: Acetylcholinesterase (AChE) small molecule antagonists: colormetric cell-based qHTS assay (AID 1347395; calls by dose curve; further: nearly all actives have a fitted effect of over 30% in size). Put shortly: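 Cells (SH-SY5Y, 2,000 per well) are seeded and left overnight at 37 C. Compound is added for 30 min, then DTNB and acetylthiocholine for a further 90 min at 37 C before absorbance-based thiocholine detection.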

Test [8] shares this target. Description: Acetylcholinesterase (AChE) small molecule antagonists: enzyme-based qHTS assay (AID 1347397; calls by dose curve; further: nearly all actives have a fitted effect of over 55% in size). The conditions noted are these: Potency: AChE enzyme activity inhibition; outcome: AChE enzyme activity inhibition. The essentials:
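Tox21 library chemicals are tested in qHTS format against recombinant human AChE. The enzyme, dispensed at 50 mU/mL, sits with compound for 30 min at room temperature. A DTNB–acetylthiocholine cocktail follows, and colour is read after 10 min.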

The target is the same in test [9]. Description: Acetylcholinesterase (AChE) small molecule antagonists: fluorescence cell-based qHTS assay (AID 1347398; calls by dose curve; further: nearly all actives have a fitted effect of over 50% in size). The conditions noted are these: Potency: AChE activity; outcome: AChE activity. The essentials:
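Cellular AChE inhibition: SH-SY5Y cells treated with test chemical for 30 min at 37 C, then acetylthiocholine hydrolysis followed over 40 min at room temperature via thiocholine-reactive Thiolite Green fluorescence (490/520 nm).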

Test [10] shares this target. Nature of the test: Acetylcholinesterase (AChE) small molecule antagonists: enzyme-based qHTS assay with human liver microsomes (AID 1347399; calls by dose curve; further: nearly all actives have a fitted effect of over 60% in size). As to conditions: Potency: qHTS inhibition; outcome: qHTS inhibition. Put shortly: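 Recombinant human AChE (50 mU/mL in the enzyme mix) and human liver microsomes (0.25 mg/mL final) were preincubated with compound and NADPH (0.25 mg/mL final) for 30 min at 37 C. Acetylthiocholine/DTNB was then added; thiocholine was read colorimetrically after 10 min at room temperature.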

For test [11], the target named is Cytochrome P450 2C19 (Homo sapiens) (UniProt P33261). Description: Cytochrome P450 Family 2 Subfamily C Member 19 (CYP2C19) small molecule antagonists: luciferase reporter qHTS assay (AID 1671197). Further: nearly all actives have a fitted effect of over 65% in size. Further: potency means the concentration at half of the fitted maximal effect. Put shortly: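 First, compounds are pinned into enzyme-substrate mix and held 10 min at room temperature. Second, NADPH regeneration solution is added and plates incubate 1 h at 37C. Third, detection reagent is added and luminescence read after 20 min.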

Test [12] deals with Cytochrome P450 2C9 (Homo sapiens) (UniProt P11712). Description: Cytochrome P450 Family 2 Subfamily C Member 9 (CYP2C9) small molecule antagonists: luciferase reporter qHTS assay (AID 1671198). Further: nearly all actives have a fitted effect of over 50% in size. Further: potency means the concentration at half of the fitted maximal effect. Put shortly:
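CYP2C9 activity was measured with a P450-Glo proluciferin substrate. Enzyme–substrate mix was held with compound for 10 min at room temperature, then NADPH regeneration solution was added for 1 h at 37C. Luciferin product was read as luminescence.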

Test [13] deals with Cytochrome P450 1A2 (Homo sapiens) (UniProt P05177). Description: Cytochrome P450 Family 1 Subfamily A Member 2 (CYP1A2) small molecule antagonists: luciferase reporter qHTS assay (AID 1671199). Further: nearly all actives have a fitted effect of over 50% in size. Further: potency means the concentration at half of the fitted maximal effect. The essentials:
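Luminescence readout (relative luminescence units) after luciferin detection reagent, 20 min RT. Preceded by 1 h room-temperature CYP1A2 reaction with NADPH regeneration solution following 10 min compound preincubation with enzyme and proluciferin substrate. Furafylline positive control.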
For orientation: A reporter such as luciferase makes a cellular process visible.

Test [14] has as its target Voltage-gated inwardly rectifying potassium channel KCNH2 (Homo sapiens) (UniProt Q12809). Nature of the test: Human Ether-a-go-go-Related Gene (hERG) channel small molecule antagonists: fluorescence cell-based qHTS assay (AID 1671200). Further: nearly all actives have a fitted effect of over 50% in size. Further: potency means the concentration at half of the fitted maximal effect. The essentials: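 Fluorescence at 540 nm emission (480 nm excitation) was recorded kinetically for 2 min at 1-second intervals once the thallium-containing stimulus reached cells previously loaded with FluxOR II dye.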
On the technique in general: The hERG channel carries a current that helps repolarise heart muscle cells.

The target in test [15] is Cytochrome P450 3A4 (Homo sapiens) (UniProt P08684). Nature of the test: Cytochrome P450 Family 3 Subfamily A Member 4 (CYP3A4) small molecule antagonists: luciferase reporter qHTS assay (AID 1671201). The essentials: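 qHTS, 1536-well. CYP3A4 + proluciferin substrate, cpd 10 min RT → NADPH regen 1 h RT → detection reagent 20 min → luminescence (RLU). Ketoconazole positive control.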

In test [16] the target is Cytochrome P450 2D6 (Homo sapiens) (UniProt P10635). Description: Cytochrome P450 Family 2 Subfamily D Member 6 (CYP2D6) small molecule antagonists: luciferase reporter qHTS assay (AID 1671196). Put shortly:
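Luminogenic proluciferin substrate, CYP2D6 enzyme; 10 min RT preincubation with compound, NADPH regeneration system added, 1 h RT. Stop/detection reagent, 20 min RT, luminescence read (RLU). Signal proportional to CYP activity.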

Inconclusive results are not listed. The source made the active and inactive calls. Unless noted, the call rests on the fitted dose curve; in most records, active means well fitted curve in the direction sought with a large enough effect in the repeat runs; inconclusive means weak or mixed curves; inactive means no such curve, though single readings can be large; an effect the other way counts as inactive or inconclusive.

Sequence of Cytochrome P450 2C19 (Homo sapiens) (P33261 whole entry, looked up): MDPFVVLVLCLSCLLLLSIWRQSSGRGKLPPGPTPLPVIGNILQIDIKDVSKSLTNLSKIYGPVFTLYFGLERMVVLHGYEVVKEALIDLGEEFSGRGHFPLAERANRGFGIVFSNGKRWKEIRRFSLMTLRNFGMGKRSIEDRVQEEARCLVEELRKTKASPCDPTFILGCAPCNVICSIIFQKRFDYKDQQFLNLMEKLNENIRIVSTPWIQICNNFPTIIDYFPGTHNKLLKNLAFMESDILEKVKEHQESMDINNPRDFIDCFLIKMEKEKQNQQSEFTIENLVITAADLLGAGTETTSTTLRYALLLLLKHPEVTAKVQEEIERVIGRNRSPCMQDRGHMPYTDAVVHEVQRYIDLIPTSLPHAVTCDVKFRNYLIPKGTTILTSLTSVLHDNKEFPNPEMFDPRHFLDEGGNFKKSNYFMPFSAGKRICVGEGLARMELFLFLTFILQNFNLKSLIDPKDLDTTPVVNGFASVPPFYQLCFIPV
Sequence of Voltage-gated inwardly rectifying potassium channel KCNH2 (Homo sapiens) (Q12809 whole entry, looked up): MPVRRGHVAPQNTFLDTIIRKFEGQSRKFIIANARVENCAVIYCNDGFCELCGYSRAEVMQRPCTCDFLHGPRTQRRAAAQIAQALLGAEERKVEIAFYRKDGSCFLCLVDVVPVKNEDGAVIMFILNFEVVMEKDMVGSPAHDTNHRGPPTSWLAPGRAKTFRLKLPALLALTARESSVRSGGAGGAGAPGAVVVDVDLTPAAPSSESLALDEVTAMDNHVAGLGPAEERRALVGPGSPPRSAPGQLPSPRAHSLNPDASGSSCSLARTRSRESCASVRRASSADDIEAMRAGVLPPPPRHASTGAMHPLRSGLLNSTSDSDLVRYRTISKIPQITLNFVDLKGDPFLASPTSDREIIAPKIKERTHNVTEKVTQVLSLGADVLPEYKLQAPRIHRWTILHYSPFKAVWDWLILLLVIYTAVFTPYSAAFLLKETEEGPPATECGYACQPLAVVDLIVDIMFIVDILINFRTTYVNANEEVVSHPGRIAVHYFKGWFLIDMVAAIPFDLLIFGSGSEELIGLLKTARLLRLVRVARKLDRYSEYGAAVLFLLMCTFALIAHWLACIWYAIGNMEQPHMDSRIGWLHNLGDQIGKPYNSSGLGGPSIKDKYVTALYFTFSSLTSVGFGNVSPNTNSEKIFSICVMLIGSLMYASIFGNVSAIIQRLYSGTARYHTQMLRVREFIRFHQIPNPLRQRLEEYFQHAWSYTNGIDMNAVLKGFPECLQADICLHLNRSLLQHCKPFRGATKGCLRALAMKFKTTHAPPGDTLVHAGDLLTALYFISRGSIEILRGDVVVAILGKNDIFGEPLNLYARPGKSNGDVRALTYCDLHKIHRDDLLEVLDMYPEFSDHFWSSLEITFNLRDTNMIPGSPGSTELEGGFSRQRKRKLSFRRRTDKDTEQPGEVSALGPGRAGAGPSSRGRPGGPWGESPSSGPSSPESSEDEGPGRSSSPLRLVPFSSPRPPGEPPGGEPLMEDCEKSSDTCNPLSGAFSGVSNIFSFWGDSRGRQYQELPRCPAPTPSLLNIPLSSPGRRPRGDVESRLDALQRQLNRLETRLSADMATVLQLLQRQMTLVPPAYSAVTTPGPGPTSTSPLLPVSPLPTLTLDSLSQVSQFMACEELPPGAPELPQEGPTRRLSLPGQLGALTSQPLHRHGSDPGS
Sequence of Nuclear receptor subfamily 1 group I member 2 (Homo sapiens) (O75469 whole entry, looked up): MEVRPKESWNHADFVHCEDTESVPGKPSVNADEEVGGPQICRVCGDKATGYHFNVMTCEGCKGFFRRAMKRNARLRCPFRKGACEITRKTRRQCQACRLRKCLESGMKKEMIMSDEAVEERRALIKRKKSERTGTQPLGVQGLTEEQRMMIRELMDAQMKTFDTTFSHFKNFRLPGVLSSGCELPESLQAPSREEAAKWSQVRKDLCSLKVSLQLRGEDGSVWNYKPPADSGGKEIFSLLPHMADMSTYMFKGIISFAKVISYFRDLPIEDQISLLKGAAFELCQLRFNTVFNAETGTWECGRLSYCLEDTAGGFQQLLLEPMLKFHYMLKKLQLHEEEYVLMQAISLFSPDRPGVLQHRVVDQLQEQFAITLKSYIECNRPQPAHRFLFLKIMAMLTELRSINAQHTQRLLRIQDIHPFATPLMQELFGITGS
Sequence of Cytochrome P450 2C9 (Homo sapiens) (P11712 whole entry, looked up): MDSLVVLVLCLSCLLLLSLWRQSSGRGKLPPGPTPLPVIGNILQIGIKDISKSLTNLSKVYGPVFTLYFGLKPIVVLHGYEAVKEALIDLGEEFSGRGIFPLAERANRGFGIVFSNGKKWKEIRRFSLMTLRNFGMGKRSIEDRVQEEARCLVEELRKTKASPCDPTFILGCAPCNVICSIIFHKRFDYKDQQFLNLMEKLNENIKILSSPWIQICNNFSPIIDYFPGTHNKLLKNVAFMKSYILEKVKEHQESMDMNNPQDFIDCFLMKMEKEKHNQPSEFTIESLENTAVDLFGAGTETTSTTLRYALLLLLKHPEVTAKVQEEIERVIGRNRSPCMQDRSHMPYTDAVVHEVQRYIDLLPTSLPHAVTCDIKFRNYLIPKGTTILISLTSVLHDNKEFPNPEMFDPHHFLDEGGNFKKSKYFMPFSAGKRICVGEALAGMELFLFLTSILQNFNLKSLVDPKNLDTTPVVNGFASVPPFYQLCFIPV
Sequence of Cytochrome P450 2D6 (Homo sapiens) (P10635 whole entry, looked up): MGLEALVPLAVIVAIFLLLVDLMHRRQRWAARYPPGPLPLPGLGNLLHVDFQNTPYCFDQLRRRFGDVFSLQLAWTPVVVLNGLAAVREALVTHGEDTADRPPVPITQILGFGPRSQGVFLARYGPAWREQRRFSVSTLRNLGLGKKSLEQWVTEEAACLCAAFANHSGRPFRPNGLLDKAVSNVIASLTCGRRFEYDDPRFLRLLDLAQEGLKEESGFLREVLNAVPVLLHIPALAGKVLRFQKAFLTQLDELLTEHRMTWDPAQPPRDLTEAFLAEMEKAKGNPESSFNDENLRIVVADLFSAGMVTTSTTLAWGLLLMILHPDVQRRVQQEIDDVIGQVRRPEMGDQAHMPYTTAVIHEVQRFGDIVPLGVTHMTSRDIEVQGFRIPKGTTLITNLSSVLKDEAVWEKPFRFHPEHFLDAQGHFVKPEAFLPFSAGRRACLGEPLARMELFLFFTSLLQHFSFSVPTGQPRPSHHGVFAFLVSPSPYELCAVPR
Sequence of Cytochrome P450 3A4 (Homo sapiens) (P08684 whole entry, looked up): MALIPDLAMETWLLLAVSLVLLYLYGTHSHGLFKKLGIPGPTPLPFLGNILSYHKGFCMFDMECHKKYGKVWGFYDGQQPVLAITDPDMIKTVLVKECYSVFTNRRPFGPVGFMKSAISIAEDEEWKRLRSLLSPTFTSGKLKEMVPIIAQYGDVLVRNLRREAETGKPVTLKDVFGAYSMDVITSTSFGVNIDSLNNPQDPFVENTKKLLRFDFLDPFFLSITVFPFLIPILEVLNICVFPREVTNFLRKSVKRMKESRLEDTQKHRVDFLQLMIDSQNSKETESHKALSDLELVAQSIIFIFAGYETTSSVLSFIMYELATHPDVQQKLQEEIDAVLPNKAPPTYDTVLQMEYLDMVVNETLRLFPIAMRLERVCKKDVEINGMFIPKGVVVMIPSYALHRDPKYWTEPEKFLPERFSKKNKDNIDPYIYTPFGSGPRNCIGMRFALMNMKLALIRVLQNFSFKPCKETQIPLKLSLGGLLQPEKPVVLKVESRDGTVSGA
Sequence of Cytochrome P450 1A2 (Homo sapiens) (P05177 whole entry, looked up): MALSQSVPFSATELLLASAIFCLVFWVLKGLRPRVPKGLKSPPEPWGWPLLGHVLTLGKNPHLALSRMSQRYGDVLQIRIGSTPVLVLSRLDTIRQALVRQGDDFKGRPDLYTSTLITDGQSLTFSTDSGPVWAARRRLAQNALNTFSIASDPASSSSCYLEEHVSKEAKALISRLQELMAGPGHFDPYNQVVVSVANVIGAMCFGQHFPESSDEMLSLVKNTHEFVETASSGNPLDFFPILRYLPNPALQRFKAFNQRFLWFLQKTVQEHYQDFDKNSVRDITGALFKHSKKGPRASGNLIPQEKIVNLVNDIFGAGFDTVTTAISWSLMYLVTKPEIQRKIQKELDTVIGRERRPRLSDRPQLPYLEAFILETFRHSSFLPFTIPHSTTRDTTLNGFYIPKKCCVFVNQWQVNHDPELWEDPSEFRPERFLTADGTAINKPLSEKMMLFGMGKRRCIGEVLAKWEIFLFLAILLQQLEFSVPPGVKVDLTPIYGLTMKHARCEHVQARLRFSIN
Sequence of Acetylcholinesterase (Homo sapiens) (P22303 whole entry, looked up): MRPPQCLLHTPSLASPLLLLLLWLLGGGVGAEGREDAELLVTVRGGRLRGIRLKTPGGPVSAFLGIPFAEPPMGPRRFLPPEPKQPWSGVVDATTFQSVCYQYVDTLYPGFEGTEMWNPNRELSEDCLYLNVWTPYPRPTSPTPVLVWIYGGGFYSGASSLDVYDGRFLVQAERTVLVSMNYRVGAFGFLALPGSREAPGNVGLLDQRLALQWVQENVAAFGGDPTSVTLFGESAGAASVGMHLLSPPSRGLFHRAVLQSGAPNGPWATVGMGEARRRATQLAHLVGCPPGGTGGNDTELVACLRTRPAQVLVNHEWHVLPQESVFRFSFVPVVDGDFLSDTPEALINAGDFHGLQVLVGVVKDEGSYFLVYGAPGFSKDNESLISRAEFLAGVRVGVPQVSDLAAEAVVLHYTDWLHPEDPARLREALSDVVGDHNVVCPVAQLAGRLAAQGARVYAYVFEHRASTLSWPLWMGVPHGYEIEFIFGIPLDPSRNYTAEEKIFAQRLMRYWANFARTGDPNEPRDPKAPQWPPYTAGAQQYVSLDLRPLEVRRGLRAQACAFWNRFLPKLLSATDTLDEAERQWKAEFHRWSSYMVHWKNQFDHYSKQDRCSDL

`O=C(Cc1ccccc1)c1ccccc1`: the Potency result in test [1], in test [2], in [3], in [4], in test [5] and in [7] was “inactive” in each case. Also, the Potency entry in test [8], in [9], in test [10], in [12], in test [14] and in test [15] was “inactive” each time. For the same compound, the Potency in test [6] was 61.1 µM (active); in [11] it was 11.2 µM (active); in test [13], 12.6 µM (active).
For `CCCCC#N`, the Potency entry in [1], in test [2], in test [3], in test [4], in [5] and in test [6] was “inactive” throughout. In addition, the Potency entry in [8], in test [9], in test [10], in test [12], in test [13] and in [14] was “inactive” each time. The Potency entry in test [15] is “inactive”.
Turning to `CC(C)c1ccc(NC(=O)N(C)C)cc1`, the Potency entry in test [1], in test [2], in [3], in test [4], in test [5] and in test [7] was “inactive” each time. The Potency result in [8], in test [9], in test [10], in test [14] and in test [15] was “inactive” each time. The Potency in test [6] is 30.6 µM (active); in [11] it was 31.7 µM (active); in [13] it was 15.9 µM (active).
`OC[P+](CO)(CO)CO`: the Potency entry in test [1], in test [2], in [3], in test [4], in [5] and in test [8] was “inactive” throughout. The Potency entry in test [9], in test [10], in [16], in test [11], in [12] and in test [13] was “inactive” in each case. Besides, the Potency result in test [14] and in test [15] was “inactive” each time. Besides, the Potency in [6] was 61.8 µM (active).
Turning to `Cc1cccc(C)c1NC1=NCCCS1`, the Potency entry in [1], in test [2], in test [3], in test [4], in test [5] and in test [6] was “inactive” each time. In addition, the Potency entry in [7], in [8], in [9], in [10], in test [11] and in test [12] was “inactive” in each case. For the same compound, the Potency entry in test [13] and in [14] was “inactive” throughout.
Take `CC(O)CN1CCN(CC(=O)[O-])CCN(CC(=O)[O-])CCN(CC(=O)[O-])CC1.[Gd+3]` (stereo unspecified): the Potency result in test [1], in [2], in test [3], in test [4], in [5] and in [6] was “inactive” each time. Also, the Potency entry in [7], in [8], in [9], in [10], in test [16] and in [13] was “inactive” throughout. For the same compound, the Potency entry in test [14] and in test [15] was “inactive” each time.
Regarding `CCCC[P+](CC)(CCCC)CCCC` (tested in a mixture with another compound), the Potency entry in test [1], in test [2], in test [3], in test [4], in test [5] and in test [6] was “inactive” each time. Moreover, the Potency entry in [8], in test [9], in [10], in test [12], in test [13] and in test [15] was “inactive” throughout. Also, in test [14], the Potency is 24.7 µM (active).
In the case of `CCC(=O)O[C@@H]1C=C2CCC3C(CCC4(C)C3CC[C@@H]4OC(=O)CC)C2CC1` (stereo partly specified), the Potency entry in test [1], in [2], in test [3], in test [4], in [5] and in test [6] was “inactive” in each case. Besides, the Potency result in [8], in test [9], in test [10], in test [16], in [14] and in test [15] was “inactive” each time. Further, the Potency in [12] was 15.5 µM (active).
